Measured values from PubChem BioAssay (NCATS).
Results filed as inconclusive are left out. Activity calls are given as the source filed them. The call rests on the fitted dose curve; in most records, active means well fitted activation curve with a large enough effect; inconclusive means small, poorly fitted or top-dose-only effect; inactive means flat fitted curve, though single readings scatter.

test: Primary redox qHTS assay for identification of artifact compounds. (AID 1845223); details: Amplex Red/HRP redox cycling with DTT, fluorescence; series mostly up to 53.8 µM; redox activity (% of DA3003): at the top concentration;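 further: 0% = DMSO and 100% = reference compound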
How it was run: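 Redox-cycling detection via DTT (250 uM final) oxidation coupled to Amplex Red (25 uM)/HRP (250 mU/mL) in HBSS. 15 min preincubation plus 30 min after DTT, room temperature. Ex/Em 525/598 nm; 4-parameter Hill fit against DMSO and 10 uM DA3003.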

Row | Compound | redox activity (% of DA3003)
1 | COc1c(C)c(OCC(O)C(C)(C)O)cc2c1CNC2=O (stereo unspecified) | 18.6% (inactive)
2 | O=C(/C=C/c1ccc(O)c(O)c1)O[C@H]1[C@H](OC2CCCCC2O)O[C@H](CO)[C@@H](O)[C@@H]1O (stereo partly specified) | -6.37% [at 25.6 µM] (inactive)
3 | CC12CC(O)C(O)C=C1c1cc(O)cc(O)c1C(=O)O2 (stereo unspecified) | -1.88% (inactive)
4 | CC(=O)c1ccc(O[C@@H]2O[C@H](CO[C@@H]3OC[C@@H](O)[C@H](O)[C@H]3O)[C@@H](O)[C@H](O)[C@H]2O)cc1 | -0.16% [at 25.6 µM] (inactive)
5 | OC[C@@]1(O)CO[C@H](OC[C@H]2O[C@@H](OCCc3ccccc3)[C@H](O)[C@@H](O)[C@@H]2O)[C@@H]1O | -0.884% [at 25.6 µM] (inactive)
6 | COc1c(O)cc2c(c1O)C(=O)O[C@H](C)[C@H]2O | -15% (inactive)
